Screens from PubChem.
Sampled rows, rich in hits. Any-hit rate of the full collection: about 0.25%.
Giardia killer: kills Giardia lamblia; Giardia lamblia trophozoite viability; activity change, % at 7.66 µM, hits read low; actives 0.15% (n = 340,000); AID 540267; in the data active means activity change below about -80%; inconclusive means between about -30% and that limit;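 further: parasites exposed to compound for two days anaerobically before the ATP read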
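Viability, read as ATP luminescence: trophozoites at 100 cells/well, compound added, 48 hrs anaerobic at 37 deg C, then 15-30 min room-temperature development before reading.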
BCR signal inh: chronic active BCR signaling inhibition | Potency, µM (top dose mostly 46.1 µM), usual class: inhibitors | actives 0.05% (n = 340,000) | AID 493014 | ABC-DLBCL IkBa-CBG/CBR reporter, luminescence ratio, 4 h; active means well fitted inhibition curve with a large enough effect in the signal ratio, with a control signal flat, not every such curve was filed as active; inconclusive means small, poorly fitted or top-dose-only effect, or effect the other way, or a change in a side signal; the % refers to the signal ratio
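Compounds up to 46 uM were incubated four hours with TMD8 cells whose green CBG68 luciferase is fused to IkappaBalpha; red CBR luminescence normalised the signal, and concentration-effect curves were fitted to fusion, red and ratio data.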
a7 integrin act: activates integrin-mediated alleviation for muscular dystrophy. alpha7betagal myoblasts, beta-gal FDG fluorescence, 48 h. AID 624291. Potency, µM (top dose mostly 38.3 µM), usual class: activators. actives 0.064% (n = 350,000); further: nearly all actives have a fitted effect of over 60% in size
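Alpha7betagal+/- myoblasts (passage 13) were plated 16-24 hr, then exposed to compounds (1:260 dilution of DMSO stock) for 48 hours at 37C. After MPER lysis, β-galactosidase reporter activity was read as FDG fluorescence (ex 480/em 540) after 30 minutes.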
TCR act: activates T cell receptor signaling; 330,000 tested, under 10 active; primary human leukocytes, anti-CD3, IL-2 HTRF, 48 h; Potency, µM (titrated, usually from 9.22 µM), actives largely listed as activators; AID 504894
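Readout: HTRF IL-2, Eu-cryptate/d2 antibody pair, 320nm excitation, 665nm emission. Stimulus: a-CD3 beads, no co-stimulation. Cells: primary human leukocytes. Exposure: 48 hr with compound.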
Of the large screens only hits and unclear results are named; the others gave an inactive call. Unless noted, the call rests on the fitted dose curve; in most records, active means well fitted curve in the direction sought with a large enough effect; inconclusive means small, poorly fitted or top-dose-only effect, or another doubt; inactive means no such curve, though single readings can be large; an effect the other way counts as inactive or inconclusive.

O=C(Nc1ccc(Oc2cccnc2)cc1)c1ccccc1F	BCR signal inh inconclusive
CC(Cl)OC(=O)Nc1cccc2cccnc12 (stereo not drawn)	none (no result: BCR signal inh, a7 integrin act, TCR act)
CCNc1nc(C#N)nc(N2CCOCC2)n1	none (no result: BCR signal inh, a7 integrin act, TCR act)
CCN(CC)CCCNc1nc2ccccc2c2[nH]c3ccc(OC)cc3c12	Giardia killer -84 (no result: BCR signal inh)
CCCCC(=O)N1C/C=C\C(c2ccc(OC)cc2)N(Cc2ccc(F)cc2)C(=O)C1Cc1ccccc1 (stereo not drawn)	none (no result: BCR signal inh, a7 integrin act, TCR act)
CCCCC(=O)Nc1ncc([N+](=O)[O-])s1	Giardia killer -90, BCR signal inh inconclusive
CCCc1ccc(-c2cc(C(=O)N/N=C/c3ccc([N+](=O)[O-])o3)c3ccccc3n2)cc1	Giardia killer -94, BCR signal inh inconclusive
CCOC(=O)CNC(=O)CSc1nnc(NC(=O)c2ccc(C)cc2)s1	Giardia killer -87
COc1ccc(OC)c2sc(N3CCN(C(=O)CCS(=O)(=O)c4ccc(F)cc4)CC3)nc12	none (no result: Giardia killer, a7 integrin act, TCR act)
O=C(CN1CCOCC1)Nc1nc2cc([N+](=O)[O-])ccc2s1	BCR signal inh inconclusive
CN=c1scc(-c2ccccc2F)n1/N=C/c1ccc(O)c(O)c1O	Giardia killer -103
COc1ccc(-c2nc(NCCCN(C)C)c3ccccc3n2)cc1	Giardia killer -99
Cc1ccc(C(=O)Nc2nnc(SCC(=O)N3CCCc4ccccc43)s2)cc1	Giardia killer -125
O=C(COc1cc2oc(=O)c3c(c2cc1Cl)CCC3)NCC1CCC(C(=O)O)CC1 (stereo not drawn)	a7 integrin act inconclusive
CCN(CC)CCCNc1nc(-c2ccccc2)nc2ccccc12	none
CC(C)(CC(=O)O)CC(=O)N1CCCN(c2nccc(C(F)(F)F)n2)CC1	a7 integrin act 4µM
COc1ccc(Nc2nc(-c3c(C)nc4ncccn34)cs2)cc1	BCR signal inh 3.5µM
O=C(Nc1ccc(Oc2cccnc2)cc1)c1ccccc1Cl	BCR signal inh inconclusive, a7 integrin act 10µM
COc1ccc(-c2noc(CSc3nc(N)c(-c4ccccc4)c(=O)[nH]3)n2)cc1OC	BCR signal inh 21µM
O=C1/C(=C/c2ccc(O)cc2)CCc2ccc([N+](=O)[O-])cc21	none
Cc1ccc(-c2onc3ccc(C(=O)/C=C/N(C)C)cc23)cc1	BCR signal inh inconclusive, a7 integrin act 3.5µM
O=C(Nc1ncc([N+](=O)[O-])s1)c1cccc([N+](=O)[O-])c1	Giardia killer -93, BCR signal inh inconclusive
CC(C)CC(=O)Nc1ncc([N+](=O)[O-])s1	Giardia killer -93, BCR signal inh inconclusive
Oc1c(Br)cc(Br)cc1CNc1cccc2cccnc12	BCR signal inh inconclusive, a7 integrin act 13µM (no result: TCR act)
Cc1ccc(CNC(=O)CCCCCn2c(=O)[nH]c3ccccc3c2=O)cc1	none (no result: Giardia killer, a7 integrin act, TCR act)
Cc1nn(-c2nc3ccccc3[nH]2)c(=O)c2ccccc12	Giardia killer -97, BCR signal inh inconclusive
O=[N+]([O-])C(/C=C(\Cl)[N+](=O)[O-])=C(N1CCCCC1)N1CCCCC1	Giardia killer -82
O=C(N/N=C/c1ccc([N+](=O)[O-])o1)c1cc(-c2cccc(Br)c2)nc2ccccc12	Giardia killer -86, BCR signal inh inconclusive
Cc1nc2ncccn2c1-c1csc(Nc2ccccc2)n1	BCR signal inh inconclusive
CC(C)Oc1ccc(C(=O)Nc2nnc(SCC(=O)N3CCOCC3)s2)cc1	Giardia killer -95
Cc1ccc(C2Nc3cccc4cccc(c34)N2)s1	a7 integrin act 3.2µM
COc1ccc(N(CC(=O)NCCC(C)C)C(=O)c2snc(C(=O)NC3CCCCC3)c2N)c(OC)c1	a7 integrin act 10µM
NNC(=O)/C(=C/c1cccs1)NC(=O)c1ccccc1Cl	BCR signal inh 11µM (no result: TCR act)
O=C(Cn1cnc2ccccc21)Nc1cccc([N+](=O)[O-])c1	none
O=[N+]([O-])C(=C1SCCS1)C(=C(Cl)Cl)N1CCCCC1	BCR signal inh inconclusive
COc1ccc(CNC(=O)CCCCCn2c(=O)[nH]c3ccccc3c2=O)cc1	none (no result: Giardia killer, a7 integrin act, TCR act)
CCOC(=O)C1=C(C)NC(C)=C(C(=O)OCC)C1C(=O)OCC(=O)NC1CCCCC1	none
CCOC(=O)c1cnc(Nc2nc3ccccc3o2)nc1CSC(=S)N(CC)CC	Giardia killer inconclusive, BCR signal inh 0.58µM
COCCNC(=O)CSc1nnc(NC(=O)Nc2ccc(C)cc2)s1	none (no result: Giardia killer, a7 integrin act, TCR act)
O=[N+]([O-])c1ccc(/C=N/Nc2ncccc2[N+](=O)[O-])s1	Giardia killer -93 (no result: BCR signal inh)
CCCCOC(=O)c1ccc(NC(=O)C2(c3cccs3)CCOCC2)cc1	none (no result: Giardia killer, a7 integrin act, TCR act)
CCOC(=O)c1cnc(Nc2nc3ccccc3o2)nc1CSc1ncccn1	none (no result: BCR signal inh)
CC(C)(C)NC(=O)COC(=O)CNC(=O)C1CCCCC1	none (no result: BCR signal inh, a7 integrin act, TCR act)
O=C(Nc1ccc(S(=O)(=O)Nc2nccs2)cc1)c1ccc(F)cc1	none
O=[N+]([O-])c1ccc(Nc2nc(Cl)nc(NCCO)n2)cc1	a7 integrin act inconclusive
CCOC(=O)c1ccc(-n2c(N)c(C(=O)OC)c3nc4ccccc4nc32)cc1	none (no result: Giardia killer, a7 integrin act, TCR act)
O=C1/C(=C\c2ccc([N+](=O)[O-])cc2)CCc2ccccc21	Giardia killer -91
COc1cccc(/C=N/Nc2ncccc2[N+](=O)[O-])c1OC	BCR signal inh inconclusive
O=C(Nc1nnc(SCC(=O)N2CCCc3ccccc32)s1)c1cccc2ccccc12	none
COc1cccc(N2CC(NC(=O)COc3ccccc3F)CC2=O)c1 (stereo not drawn)	none (no result: Giardia killer, a7 integrin act, TCR act)
O=C(Nc1ccc(S(=O)(=O)Nc2nccs2)cc1)c1ccccc1OC(F)F	a7 integrin act 10µM
O=[N+]([O-])/C(Cl)=C(/NCCO)C(Cl)=C(Cl)Cl	Giardia killer -100 (no result: BCR signal inh)
O=C(COC(=O)Cn1cnc2ccccc21)Nc1cccc([N+](=O)[O-])c1	a7 integrin act 11µM
COc1cccc(C(=O)NCC(=O)N2CCC3(CC2)NCCc2[nH]cnc23)c1	a7 integrin act 11µM
O=C(COc1cc2oc(=O)c3c(c2cc1Cl)CCCC3)NCC1CCC(C(=O)O)CC1 (stereo not drawn)	a7 integrin act 7.1µM
COc1cc2c(cc1NC(=O)Cc1ccc(C)cc1)oc1ccccc12	a7 integrin act 1.1µM
Cc1c(C2(O)CCCCC2)[nH]c2ncccc12	none
Cc1nc(C)c(C(=O)Nc2ncc([N+](=O)[O-])s2)o1	Giardia killer -88, BCR signal inh inconclusive
N#C/C(=C\c1cccs1)C(=O)c1ccccc1Cl	BCR signal inh inconclusive
CCOc1ccc(S(=O)(=O)NCC(c2ccco2)S(=O)(=O)c2ccc(F)cc2)cc1 (stereo not drawn)	none (no result: Giardia killer, a7 integrin act, TCR act)
CNc1cc([N+](=O)[O-])ccc1OCc1ccccc1	BCR signal inh inconclusive, a7 integrin act 4.5µM
COC(=O)c1ccccc1NC(=O)/C=C/c1cc(OC)c(OC)c(OC)c1	BCR signal inh 16µM
O=C(CN1CCOCC1)NCc1cc([N+](=O)[O-])ccc1O	a7 integrin act 13µM
O=C(O)CSc1cc(NS(=O)(=O)c2cccc([N+](=O)[O-])c2)c2ccccc2c1O	Giardia killer -81, BCR signal inh inconclusive
O=C(Nc1ccccc1)Nc1ncc([N+](=O)[O-])s1	Giardia killer inconclusive, BCR signal inh inconclusive
CCc1c(C2(O)CCCCC2)[nH]c2ncccc12	a7 integrin act 10µM
